Data reported in the supplement of paper PMC10338343.
± gives the standard deviation.

Tests used:
[1] = test system: MILI (PIWIL2) piRISC loaded with piRNA #1 (26 nt); assay: pre-steady-state target cleavage rate (min^-1); guide: piRNA #1 5'p-UGAGGUAGUAGGUUGUAUAGUAUCCA; higher = faster piRNA-guided slicing of the target; conditions: auxiliary factor: 500 nM mouse GTSF1
How it was run: (§1)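 Active affinity-purified piRISC (1 nM) loaded with one synthetic guide was mixed with a transcribed, DNA-blocked target RNA library (0.1 nM), with or without 500 nM GTSF1 partner protein, in HEPES–potassium acetate buffer at 33 °C for 0–8 or 0–960 min. Uncleaved targets were sequenced, normalised to depth and to weakly complementary targets, and pooled across three trials, with k3 capped at 0.0001 min^-1. The pre-steady-state cleavage rate was determined with a burst-and-steady-state fit.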

[2] = test system: EfPiwi piRISC loaded with piRNA #1 (26 nt); assay: pre-steady-state target cleavage rate (min^-1); auxiliary factor: 500 nM Ephydatia muelleri Gtsf1; guide: piRNA #1 5'p-UGAGGUAGUAGGUUGUAUAGUAUCCA; MIWI and MILI are mouse PIWI proteins and EfPiwi is from a freshwater sponge; tags in brackets are library labels; higher = faster piRNA-guided slicing of the target
How it was run: as §1

Sequence	pre-steady-state target cleavage rate [1]	pre-steady-state target cleavage rate [2]
GGAGACGAUACUAUAGAUCCUACUACCUCA	0.224 ± 0.013	0.00498 ± 0.0016
GGAGACCUUACUAUACAACCUACUAGCCUCA	0.181 ± 0.018	0.00471 ± 0.0044
GGAGACCAUACUUUACUACCUACUACCUCA	0.129 ± 0.015	0.00371 ± 0.0032
GGAGACCUAACUAUACAAACUACUACCUCA	0.248 ± 0.025	0.0044 ± 0.0038
GGAGAGGAUACUAUAAAACCUACUACCUCA	0.181 ± 0.013	0.00425 ± 0.0029
GGAGACCAUUCUUUACAACCUACUACCUCA	0.0902 ± 0.012	0.0111 ± 0.0056
GGAGACCUAACUAUACAACCUACGACCUCA	0.129 ± 0.027	0.00261 ± 0.0025
GGAGUGGAUACUAUACAUCCUACUACGUCA	0.0364 ± 0.0082	0.0038 ± 0.0013
GGAGACGAUACUAUACAACCUAGAUCCUCA	0.00708 ± 0.0033	0.00272 ± 0.0017
GGAGAGGAUACUUUACAACCUACUACCUGA	0.0593 ± 0.011	0.00329 ± 0.0017
GGAGACCUAUGUAUACAACCUACUACCUCU [g2:g19:cont:t1U]	0.0508 ± 0.0069	0.404 ± 0.18
GGAGACCAUACUAUUCAACCUACUUCCUCA	0.1 ± 0.022	0.00483 ± 0.0048
GGAGACCUUACUAUACAACCUACUACCUA	0.152 ± 0.018	0.0485 ± 0.018
GGAGACCUAUCUGAUACAACCUACUACCUCA	0.0421 ± 0.0081	0.00758 ± 0.0035
GGAGAGCAUACUAUACAACCUACUUCCUCA	0.0809 ± 0.025	0.00292 ± 0.0021
GGAGACCUAGCUAUACAACCUACUACCUCA	0.0862 ± 0.027	0.00604 ± 0.0058

Sequence	pre-steady-state target cleavage rate [1]	pre-steady-state target cleavage rate [2]
GGAGACCUAACUAUACAACCUACUACCUUCA	0.14 ± 0.028	0.0285 ± 0.011
GGAGAGGAAACUAUACAACCUUCUACCUCA	0.00762 ± 0.006	0.00297 ± 0.0027
GGAGAGGAUACUAUACAACCUACUUGCUCA	0.00476 ± 0.0029	0.00478 ± 0.0023
GGAGACCAAACUAAACAACCUACUACCUCA	0.104 ± 0.027	0.00793 ± 0.0036
GGAGAGGAUACUAUACAACCUACUCCCUCA	0.0191 ± 0.006	0.00429 ± 0.0017
GGAGUGGAUACUAUACAACCUACUACGCUCA	0.111 ± 0.015	0.00482 ± 0.0021
GGAGACGAUACUAUACAACCUACGUACCUCA	0.108 ± 0.013	0.00418 ± 0.0019
GGAGACGAAACUAUACAACCUAGUACCUCA	0.0663 ± 0.021	0.0035 ± 0.0025
GGAGUGGUUACUAUACAACGUACUACCUCA	0.0218 ± 0.003	0.00485 ± 0.0014
GGAGAGGAUACAAUACAACCUACUUCCUCA	0.0281 ± 0.0083	0.00257 ± 0.002
GGAGUGCAUACUAUACAACCUACUACCUGA	0.09 ± 0.011	0.00576 ± 0.0029
GGAGACGAUACUAUACAACCUACUACUCUCA	0.244 ± 0.019	0.00563 ± 0.0022
GGAGACCUUACUAUACAACCUACUUCCUCA	0.0805 ± 0.016	0.0038 ± 0.0028
GGAGAGGAUACUACACAACCUACUACCUCA	0.193 ± 0.019	0.00871 ± 0.004
GGAGUGGAUACUAUACAACCUACACCUCA	0.00292 ± 0.0021	0.00338 ± 0.0018
